We go through 56 compounds from PubChem BioAssay AID1030 (National Center for Advancing Translational Sciences (NCATS), 2008).

The whole screen tested about 220,000 compounds, of which about 16,000 (7.3%) were called active. Inconclusive results (about 25%) are left out. The sample holds actives, similar compounds and a random draw of the others, so the mix is not that of the screen. Calls come from the whole dose curve; as a rule, active = well fitted inhibition curve with a large enough effect (not every such curve was filed as active); inconclusive = small, poorly fitted or top-dose-only effect, or another doubt; inactive = no such curve, though single readings can be large or run the other way.
Potency is the fitted concentration of half-maximal effect.

The target of this test is Aldehyde dehydrogenase 1A1 (Homo sapiens) (UniProt P00352). Description: qHTS Assay for Inhibitors of Aldehyde Dehydrogenase 1 (ALDH1A1).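 For activity, negative = inhibition: plate controls were no enzyme wells and a reference inhibitor.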 To be noted: Purified ALDH1A1, NADH fluorescence, propionaldehyde substrate; series mostly up to 75.3 µM; activity, negative = inhibition: at the top concentration. On the technique in general: qHTS replaces the single test concentration by a dilution series.
Sequence of Aldehyde dehydrogenase 1A1 (Homo sapiens) (P00352 whole entry, looked up): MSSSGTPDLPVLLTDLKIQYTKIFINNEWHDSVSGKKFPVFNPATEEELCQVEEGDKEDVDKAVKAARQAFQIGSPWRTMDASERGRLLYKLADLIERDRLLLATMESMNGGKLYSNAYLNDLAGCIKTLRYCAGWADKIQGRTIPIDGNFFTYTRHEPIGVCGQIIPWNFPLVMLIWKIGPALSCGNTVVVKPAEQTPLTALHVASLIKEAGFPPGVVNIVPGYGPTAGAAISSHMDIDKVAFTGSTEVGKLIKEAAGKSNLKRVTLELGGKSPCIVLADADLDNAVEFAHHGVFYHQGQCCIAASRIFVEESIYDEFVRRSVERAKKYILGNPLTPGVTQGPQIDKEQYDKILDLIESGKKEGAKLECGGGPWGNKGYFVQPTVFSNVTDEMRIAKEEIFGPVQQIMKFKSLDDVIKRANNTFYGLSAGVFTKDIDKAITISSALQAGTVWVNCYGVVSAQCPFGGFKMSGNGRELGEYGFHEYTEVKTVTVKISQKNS
With `CNS(=O)(=O)c1ccc(NC(=O)C2CC(=O)N(c3ccc(Cl)cc3)C2)cc1` (stereo unspecified), the “activity, negative = inhibition” value is 5.48% (inactive). On to `COc1cccc(C2/C(=C(/O)c3ccncc3)C(=O)C(=O)N2CCCN(C)C)c1` (stereo unspecified), for which the “activity, negative = inhibition” value is 8.57% (inactive).

With `O=C(Cc1ccccc1)NNC1CC(=O)N(c2ccc(Br)cc2)C1=O` (stereo unspecified), the “activity, negative = inhibition” value was 3.95% (inactive). On to `Cc1nc2nc[nH]n2c(=O)c1C/C=C/c1ccccc1`, for which the “activity, negative = inhibition” value was 3.08% (inactive).

Consider `COc1ccc(N2CCN(c3ccc([N+](=O)[O-])nc3)CC2)cc1`, for which the “activity, negative = inhibition” value is 6.14% (inactive).

In the case of `CC(C)(C)C(=O)/C(C#N)=C/c1ccc(O)cc1`, the Potency is 1.58 µM (active). In the case of `NC(N)=N/N=C/c1ccc(Cl)c([N+](=O)[O-])c1`, the “activity, negative = inhibition” value is 4.87% (inactive). The same measure, in the same setting: then `O=[N+]([O-])c1ccccc1N/N=C1\CCc2ccccc21`, with 3.37% (inactive); and `Cn1c(=O)[nH]c(=O)c2c1nc(NCCCn1ccnc1)n2Cc1cccc(Br)c1`, with 5.93% (inactive).

As to `Cc1nn(CC2CC2)c(=O)n1N(C)c1ncc(C(F)(F)F)cc1Cl`, the “activity, negative = inhibition” value was 11.8% (inactive). Consider `CCOC(=O)CN1C(=O)C(O)(CC(=O)c2ccccn2)c2ccccc21` (stereo unspecified), for which the Potency was 0.224 µM (active).

In the case of `O=C(C1CCCN1S(=O)(=O)c1ccc(Br)cc1)N1CCOCC1` (stereo unspecified), the “activity, negative = inhibition” value is 1.94% (inactive).

Take `CC(=O)c1cnc(-c2ccccc2)s1`: the “activity, negative = inhibition” value was -9.73% (inactive). On the same count and under the same terms, the value for `CCCCOc1ccc(C(=O)NCc2ccco2)cc1` was 6.18% (inactive). For the compound `Cc1cc(C)nc(N(C#N)CC(=O)Nc2ccccc2)n1`, the Potency is 15.8 µM (active). In the case of `NCCCC[C@@H]1NC(=O)[C@H](CCC(=O)O)NC(=O)c2cc([N+](=O)[O-])cc(I)c2NCC[C@@H](C(N)=O)NC1=O`, the “activity, negative = inhibition” value is -5.03% (inactive). As to `Cc1ccc(C(=O)N/N=C\c2cc(Br)c(Br)o2)cn1`, the “activity, negative = inhibition” value is -1.22% (inactive). Same read-out and setting: the value for `CCC(CC)NC(=O)CSc1nnc(-c2c[nH]c3ccccc23)o1` was 8.75% (inactive); that for `Cc1ccccc1C(=O)NNC(=O)CN1C(=O)c2ccccc2C1=O` was 4.91% (inactive); that for `Cc1[nH]n(C)c(=O)c1N=Nc1ccc(S(C)(=O)=O)cc1` was 7.33% (inactive). Still for that read-out and setting: the value for `Cn1c2ccccc2c(=O)c2c(O)cccc21` was -8.54% (inactive). Regarding `CCOc1ccc(N(CC(=O)NCCc2ccc(OC)cc2)S(C)(=O)=O)cc1`, the “activity, negative = inhibition” value was -2.6% (inactive).

Consider `COC(=O)COc1ccc(C2NC(=O)NC(C)=C2C(=O)NCc2ccccc2)cc1OC` (stereo unspecified), for which the “activity, negative = inhibition” value is 19.6% (inactive). On the same count and under the same terms, the value for `O=C(c1ccco1)N1CCN(C(=O)C2CC(c3ccc(F)cc3)=NO2)CC1` (stereo unspecified) was 5.77% (inactive). Still for that read-out and setting: then `COCC1CCCN(Cc2nc(-c3ccc4c(c3)OCO4)no2)C1` (stereo unspecified), with 4.51% (inactive). As for `CCN(CC)CCNS(=O)(=O)c1ccc(/C=C/C(=O)O)cc1`, the “activity, negative = inhibition” value is 4.64% (inactive). On to `Cc1ccc(S(=O)(=O)NCC(=O)OCC(=O)N2CCc3ccccc32)cc1`, for which the “activity, negative = inhibition” value is 0.157% (inactive). Take `CCOc1ccc(NS(=O)(=O)c2cc(C)c(C)cc2C)cc1`: the Potency was 7.94 µM (active). For `S=c1[nH]nc(-c2cccnc2)n1/N=C/C(Cl)=C\c1ccccc1`, the “activity, negative = inhibition” value was 2.03% (inactive). Still for that read-out and setting: the value for `COc1ccc(C(=O)Nc2c(N)nc(SCC(=O)N3CCC(C)CC3)[nH]c2=O)cc1OC` was -5.04% (inactive). For the compound `CCN(C(=O)COC(=O)c1c(NC(C)=O)sc(C)c1C)C1CCS(=O)(=O)C1` (stereo unspecified), the “activity, negative = inhibition” value is -13.5% (inactive). As to `Cc1ccc(SCC(=O)NC(=O)NCc2ccco2)c(C)c1`, the Potency was 22.4 µM (active). Turning to `O=C(CN1CCN(Cc2ccc(F)cc2Cl)C1=O)NCc1cccs1`, the “activity, negative = inhibition” value is 3.4% (inactive). For the compound `COc1ccc(/C(O)=C2/C(=O)C(=O)N(CCCN(C)C)C2c2ccccc2)cc1OC` (stereo unspecified), the “activity, negative = inhibition” value is 0.02% (inactive). Turning to `S=C(Nc1ccc(Br)cc1Cl)NC1CCN(Cc2ccccc2)CC1`, the Potency is 0.631 µM (active). Consider `C=CCN(CC=C)S(=O)(=O)c1ccc(C(=O)Nc2sc3c(c2C(N)=O)CCCCC3)cc1`, for which the Potency was 3.16 µM (active).

`NS(=O)(=O)c1ccc(NC(=O)/C=C/c2ccccc2Cl)cc1`: the “activity, negative = inhibition” value is 5.79% (inactive). Turning to `C/C(=N/N1CCN(Cc2cccc3ccccc23)CC1)c1cccnc1`, the “activity, negative = inhibition” value was -6.86% (inactive). Turning to `Cn1c(NN)nc2sc3c(c2c1=O)CCC3`, the “activity, negative = inhibition” value is -9.42% (inactive). Turning to `COc1ccccc1C(=O)Nc1ccc(NC(=O)c2ccco2)c(C)c1`, the Potency was 8.91 µM (active).

On to `CCOc1cc(C2C(C(=O)OC(C)C)=C(C)NC3=C2C(=O)CCC3)cc([N+](=O)[O-])c1O` (stereo unspecified), for which the “activity, negative = inhibition” value is -0.788% (inactive). In the case of `Cc1ccc(C(CC(=O)O)Nc2nc(N3CCCCC3)nc(N3CCCCC3)n2)cc1` (stereo unspecified), the Potency was 25.1 µM (active).

With `O=C(c1cccs1)N(C(=O)c1cccs1)c1ccccn1`, the “activity, negative = inhibition” value was -0.508% (inactive). For `CN1CCN(C(=O)CCc2ncc(C(F)(F)F)cc2Cl)CC1`, the “activity, negative = inhibition” value is 3.64% (inactive). The same measure, in the same setting: the value for `COc1cccc(OC)c1C(=O)Nc1ccc(Cc2ccncc2)cc1` was 11.3% (inactive). Take `CCc1cccc(OC2OC(CO)C(O)C(O)C2NC(C)=O)c1` (stereo unspecified): the “activity, negative = inhibition” value was 2.58% (inactive). As for `CCN(CCn1cccn1)C(=O)CC1C(=O)NCCN1Cc1cccc(OC)c1OC` (stereo unspecified), the “activity, negative = inhibition” value is 0.331% (inactive). On the same count and under the same terms, then `Cc1ccccc1Nc1nc(N)nc(CSc2ccccc2)n1`, with 0.815% (inactive). Turning to `COC(=O)Nc1sc2nc(C)cc(C)c2c1-n1cccc1`, the “activity, negative = inhibition” value was 2.42% (inactive). Regarding `NC(=O)CC[C@@H]1NC(=O)[C@H](CO)NC(=O)c2cc([N+](=O)[O-])cc(I)c2NCC[C@@H](C(N)=O)NC1=O`, the Potency is 12.6 µM (active). As to `COc1cc(/C=N\Nc2ccc([N+](=O)[O-])cn2)ccc1OCC(=O)O`, the “activity, negative = inhibition” value is -9.72% (inactive). On the same count and under the same terms, the value for `CC(C)(C)NC(=O)NC(=O)COC(=O)CCC1CCCCC1` was -5.33% (inactive); that for `COc1ccccc1CC(=O)Nc1ccc(F)cc1F` was 3.38% (inactive). The same measure, in the same setting: then `Cc1cc(F)ccc1S(=O)(=O)Nc1ncnc2scc(-c3ccc(F)cc3)c12`, with 5.01% (inactive). Consider `Cc1ccsc1/C=C1\SC(N2CCOCC2)=NC1=O`, for which the Potency is 14.1 µM (active).

Consider `Cc1cccc(CN2CCN(Cc3cnn(-c4ccccc4F)c3)CC2CCO)n1` (stereo unspecified), for which the “activity, negative = inhibition” value is -3.37% (inactive).
